The campaign covered roughly 5,500 compounds. About 2,000 (36%) were called active. Not shown: some 18% with an inconclusive outcome. Cut-off read from the data, not from the text of the source: active = normalized growth mostly below about 0.91 (no sharp cut-off); inconclusive = no clear call, values can overlap the other calls; inactive = mostly above about 0.92. The list shows a part of the results.
Test: chemical genetic growth profiling, strain panel (AID 1159580);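 note: tested at 20 µM; growth read once vehicle control cultures reached saturation at 30 °C; 1 = growth at the plate median or of vehicle wells; lower values mean less growth of the strain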
Conditions: S. cerevisiae deletion strains, growth OD
[1] = locus YAL013W, strain DEP1, active compounds read low
[2] = locus YAL040C, strain CLN3, active compounds read low
[3] = locus YCL061C, strain MRC1 (second series), active compounds read low
[4] = locus YDR363W, strain ESC2, active compounds read low
[5] = locus YER002W, strain NOP16, active compounds read low
[6] = locus YNL175C, strain NOP13, active compounds read low
[7] = locus YNL197C, strain WHI3, active compounds read low
[8] = locus YNL224C, strain SQS1, active compounds read low
[9] = locus YOR083W, strain WHI5 (second series), active compounds read low
[10] = locus YPL241C, strain CIN2, active compounds read low

Measured: normalized growth

N=C(N)c1ccc(N)cc1
inactive: [1] 1.01 | [2] 0.975 | [3] 0.998 | [4] 0.981 | [5] 0.997 | locus YGR229C, strain SMI1, active compounds read low 1.01 | locus YMR307W, strain GAS1, active compounds read low 1 | locus YNL128W, strain TEP1, active compounds read low 0.978 | locus YNL153C, strain GIM3, active compounds read low 1 | [6] 1.01 | [7] 0.994 | [8] 0.968 | [9] 0.981 | [10] 1

N=C(N)c1ccc(OCCCCCOc2ccc(C(=N)N)cc2)cc1 (tested in a mixture with another compound)
inactive: [1] 0.943 | [2] 0.944 | [3] 0.981 | locus YDR150W, strain NUM1, active compounds read low 0.963 | [4] 0.961 | [5] 0.95 | locus YMR263W, strain SAP30, active compounds read low 0.983 | [6] 0.962 | [7] 0.943 | [8] 0.946 | [9] 0.944 | locus YPL055C, strain LGE1, active compounds read low 0.912 | [10] 0.95
